The values below come from PubChem BioAssay.

Unmarked numbers belong to inactive results. For part of these data: Entries with a potency or affinity are not part of this list. Active and inactive are the calls of the source. Unless noted, how the calls were made is not given here.

The nature of assay [1]: antimalarial activity against Dd2 strain (AID 2302;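 active means growth inhibition above 50% at the single 2 µM test dose, taken to imply half-maximal potency below 2 µM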;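 further: 0% = DMSO untreated growth and 100% = chloroquine plus artemisinin killed control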). Conditions: P. falciparum Dd2 in RBCs, LDH growth readout, 72 h; at 2 µM; hits give high values.
A short description of assay [2]: HepG2 cytotoxicity, primary screen, cytotoxicity control for P. falciparum antimalarial project, cell-based, ATP luminescence (AID 2303;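 active means inhibition above 50%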;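 further: 0% = DMSO wells and 100% = digitonin-killed cells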). Particulars: HepG2 viability, 24-48 h, at 10 µM, hits give high values.
The target of assay [3] is L-lactate dehydrogenase (Plasmodium falciparum (isolate CDC / Honduras)) (UniProt Q27743). The assay is described as follows: PfLDH activity inhibition – cell lysate, 3D7 strain, counter-screen for P. falciparum growth inhibition project (AID 2304).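 Further: 0% = vehicle and 100% = reference inhibitor.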 Particulars: P. falciparum 3D7 crude extract, LDH APAD/NBT absorbance; at 2 µM; hits give high values. A general note: The purpose of a counterscreen is to sort out artefacts and off-target activity.
Chain of L-lactate dehydrogenase (Plasmodium falciparum (isolate CDC / Honduras)) (Q27743 whole entry, looked up): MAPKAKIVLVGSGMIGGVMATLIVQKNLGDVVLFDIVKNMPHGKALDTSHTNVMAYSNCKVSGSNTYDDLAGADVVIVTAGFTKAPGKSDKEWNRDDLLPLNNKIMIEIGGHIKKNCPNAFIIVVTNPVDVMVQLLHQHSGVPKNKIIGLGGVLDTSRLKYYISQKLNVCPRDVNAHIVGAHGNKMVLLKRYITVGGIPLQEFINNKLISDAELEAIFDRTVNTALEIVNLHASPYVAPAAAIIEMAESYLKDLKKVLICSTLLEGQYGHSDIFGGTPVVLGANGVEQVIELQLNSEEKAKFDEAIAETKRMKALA

A short description of assay [4]: inhibition of 3D7 malaria parasite growth – strain 3D7 (AID 2306).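 Further: 0% = DMSO wells and 100% = chloroquine plus artemisinin control wells.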 Conditions: P. falciparum 3D7 erythrocytic growth, LDH absorbance, 72 h; at 2 µM; hits give high values.
Assay [5] concerns the target Calcium-dependent protein kinase 1 (Plasmodium falciparum (isolate 3D7)) (UniProt P62344). The assay is described as follows: PfCDPK1 kinase inhibitors, biochemical, TCAMS library (AID 1159585; cut-off not given, nearly all actives have IC50 up to about 0.98 µM;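 further: inhibitors leave more ATP so luminescence rises with inhibition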). Particulars: recombinant PfCDPK1, Kinase-Glo ATP depletion luminescence.
Assay [6] deals with Plasmodium falciparum protein kinase 6 (PK6, PF3D7_1337100) (UniProt Q8IDW1). The assay is described as follows: PfPK6 kinase inhibitors, biochemical, TCAMS library (AID 1159586). Conditions: recombinant PfPK6, Kinase-Glo ATP depletion luminescence. (Kinase-Glo reads ATP consumption through a luciferase reaction.)
Chain of Plasmodium falciparum protein kinase 6 (PK6, PF3D7_1337100) (Q8IDW1 1-305): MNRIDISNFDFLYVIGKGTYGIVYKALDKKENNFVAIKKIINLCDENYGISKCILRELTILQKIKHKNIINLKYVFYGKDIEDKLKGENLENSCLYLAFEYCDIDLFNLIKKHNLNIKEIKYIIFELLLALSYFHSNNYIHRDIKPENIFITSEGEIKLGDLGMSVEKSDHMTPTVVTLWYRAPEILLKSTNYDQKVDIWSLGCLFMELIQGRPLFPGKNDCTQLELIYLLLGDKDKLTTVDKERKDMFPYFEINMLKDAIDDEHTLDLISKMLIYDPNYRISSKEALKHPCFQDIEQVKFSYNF
Assay [7] deals with Protein kinase 7 (PK7), Plasmodium falciparum 3D7 (PF3D7_0213400) (UniProt Q7YTF7). The assay is described as follows: inhibition of Plasmodium PK7 catalytic activity – biochemical, TCAMS antimalarial set, Kinase-Glo luminescence (AID 1159587). Particulars: recombinant PfPK7, Kinase-Glo ATP depletion luminescence.
Chain of Protein kinase 7 (PK7), Plasmodium falciparum 3D7 (PF3D7_0213400) (Q7YTF7 1-343): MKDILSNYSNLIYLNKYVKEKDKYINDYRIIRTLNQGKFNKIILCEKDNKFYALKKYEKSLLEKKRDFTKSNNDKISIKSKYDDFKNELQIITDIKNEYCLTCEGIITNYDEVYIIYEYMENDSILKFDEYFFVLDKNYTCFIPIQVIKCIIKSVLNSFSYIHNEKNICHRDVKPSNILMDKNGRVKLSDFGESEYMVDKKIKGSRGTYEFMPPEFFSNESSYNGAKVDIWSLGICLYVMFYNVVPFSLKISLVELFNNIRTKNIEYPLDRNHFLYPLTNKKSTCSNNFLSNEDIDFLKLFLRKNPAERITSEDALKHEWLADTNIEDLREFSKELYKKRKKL
In assay [8] the target is Calcium-dependent protein kinase 4 (Plasmodium falciparum (isolate 3D7)) (UniProt Q8IBS5). The assay is described as follows: PfCDPK4 kinase inhibitors, biochemical, TCAMS library (AID 1159588; cut-off not given, nearly all actives have IC50 up to about 0.91 µM). Particulars: recombinant PfCDPK4, Kinase-Glo ATP depletion luminescence.
Chain of Calcium-dependent protein kinase 4 (Plasmodium falciparum (isolate 3D7)) (Q8IBS5 whole entry, looked up): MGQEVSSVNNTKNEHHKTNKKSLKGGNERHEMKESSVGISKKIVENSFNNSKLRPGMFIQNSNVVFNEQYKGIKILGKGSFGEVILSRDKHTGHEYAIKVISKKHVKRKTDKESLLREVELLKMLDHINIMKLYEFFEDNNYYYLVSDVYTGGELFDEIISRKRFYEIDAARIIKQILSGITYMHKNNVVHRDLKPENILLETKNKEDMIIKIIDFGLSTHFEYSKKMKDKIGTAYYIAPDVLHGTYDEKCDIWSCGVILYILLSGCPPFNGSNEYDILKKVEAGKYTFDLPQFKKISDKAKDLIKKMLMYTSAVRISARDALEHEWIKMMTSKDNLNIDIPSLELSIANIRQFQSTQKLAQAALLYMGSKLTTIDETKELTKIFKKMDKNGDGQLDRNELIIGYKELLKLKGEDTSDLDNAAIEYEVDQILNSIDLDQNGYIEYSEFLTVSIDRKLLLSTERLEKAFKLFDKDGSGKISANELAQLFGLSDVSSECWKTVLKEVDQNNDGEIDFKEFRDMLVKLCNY

Chain of Calcium-dependent protein kinase 1 (Plasmodium falciparum (isolate 3D7)) (P62344 whole entry, looked up): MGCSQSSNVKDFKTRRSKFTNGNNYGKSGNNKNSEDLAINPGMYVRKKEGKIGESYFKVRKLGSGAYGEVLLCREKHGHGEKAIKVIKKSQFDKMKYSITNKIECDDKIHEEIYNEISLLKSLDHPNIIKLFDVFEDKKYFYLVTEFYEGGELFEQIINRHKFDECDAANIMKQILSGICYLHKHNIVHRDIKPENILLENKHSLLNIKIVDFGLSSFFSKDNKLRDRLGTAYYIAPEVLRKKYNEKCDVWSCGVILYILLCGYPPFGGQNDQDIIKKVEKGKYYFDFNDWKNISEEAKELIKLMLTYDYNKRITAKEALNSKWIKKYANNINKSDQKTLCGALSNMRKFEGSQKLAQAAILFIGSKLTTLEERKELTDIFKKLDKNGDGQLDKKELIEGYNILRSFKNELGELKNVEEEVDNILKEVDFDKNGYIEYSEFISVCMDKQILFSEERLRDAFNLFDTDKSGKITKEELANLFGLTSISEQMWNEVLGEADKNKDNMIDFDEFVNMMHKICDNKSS

For `CC1CCCN1Cc1cccc(-c2ccc(C(=O)NCCOc3ccccc3)s2)c1` (centres undefined), the growth inhibition in assay [1] is 0%; in assay [4] it was 83% (active). In addition, the inhibition in assay [2] is 26%; in assay [3], -3%. In addition, the outcome in assay [5], in assay [6], in assay [7] and in assay [8] was inactive.

In the case of `COc1ccc(-c2cccc(NC(=O)c3cccc(C#N)c3)c2)cc1CN1CCN(C)CC1`, the growth inhibition in assay [1] was 16%; in assay [4] it was 91% (active). Moreover, the inhibition is 25% in assay [2] and -2% in assay [3]. Also, the result in assay [5], in assay [6], in assay [7] and in assay [8] was inactive.

Consider `CCOC(=O)NC1=NC(C)(C)N(OCc2ccc(Cl)c(Cl)c2)C(N)=N1`, for which the growth inhibition in assay [1] was 90% (active); in assay [4] it was 96% (active). In addition, the inhibition in assay [2] was 66% (active); in assay [3], -5%. The result in assay [5], in assay [6], in assay [7] and in assay [8] was inactive.

As for `c1cc(CN2CCCCC2)cc(-c2cccc(-c3nc4ccccc4[nH]3)c2)c1`, the values for the growth inhibition in assay [1] and in assay [4] were 37% and 100% (active), respectively. Moreover, the inhibition in assay [2] is 39%; in assay [3], 0%. In addition, the outcome in assay [5], in assay [6], in assay [7] and in assay [8] was inactive.

For the molecule `COc1ccc(C(=O)Cn2nc(-c3ccc(Cl)cc3)ccc2=O)c(OC)c1`, the figures for the growth inhibition in assay [1] and in assay [4] were 70% (active) and 93% (active), respectively. Moreover, the inhibition is -12% in assay [2] and 4% in assay [3]. Further, the result in assay [5], in assay [6], in assay [7] and in assay [8] was inactive.

With `O=C(Nc1ccc(-c2ccc(-c3nc4ccccc4[nH]3)s2)cc1)Nc1ccsc1`, the figures for the growth inhibition in assay [1] and in assay [4] were 54% (active) and 100% (active), respectively. For the same molecule, the inhibition in assay [2] is 25%; in assay [3] it was 5%. Also, the result in assay [5], in assay [6], in assay [7] and in assay [8] was inactive.

As to `COc1cc(C(=O)NC2CC(C)(C)N(C)C(C)(C)C2)ccc1-c1cc2cc(Cl)c(Cl)cc2[nH]1`, the growth inhibition is 36% in assay [1] and 89% (active) in assay [4]. In addition, the inhibition was 65% (active) in assay [2] and 1% in assay [3]. Also, the result in assay [5], in assay [6], in assay [7] and in assay [8] was inactive.

`CC(C)N1CCN(C(CN2CCN(CCCOc3ccccc3-c3ccccc3)CC2)c2ccc(F)cc2)CC1` (centres undefined): the growth inhibition in assay [1] is 96% (active); in assay [4] it was 100% (active). The values for the inhibition in assay [2] and in assay [3] were 98% (active) and 5%, respectively. The outcome in assay [5], in assay [6], in assay [7] and in assay [8] was inactive.

Turning to `O=C(Cc1cnc[nH]1)Nc1cccc(-c2ccc(-c3nc4ccccc4[nH]3)cc2)c1`, the results for the growth inhibition in assay [1] and in assay [4] were 72% (active) and 99% (active), respectively. Besides, the inhibition in assay [2] is 7%; in assay [3], -1%. For the same molecule, the outcome in assay [5], in assay [6], in assay [7] and in assay [8] was inactive.

In the case of `CC(C)CCN1CCC(Oc2cccc(NC(=O)c3ccc(C(F)(F)F)cc3)c2)CC1`, the growth inhibition is 6% in assay [1] and 98% (active) in assay [4]. The inhibition in assay [2] was 39%; in assay [3] it was -2%. The result in assay [5], in assay [6], in assay [7] and in assay [8] was inactive.

Consider `CCN(CC)CCN(Cc1ccc(-c2ccc(C#N)cc2)cc1)C(=O)Cn1c(CCc2cccc(F)c2F)nc(=O)c2ccccc21`, for which the growth inhibition in assay [1] is 46%; in assay [4], 100% (active). For the same molecule, the inhibition in assay [2] was 31%; in assay [3], -1%. The result in assay [5], in assay [6], in assay [7] and in assay [8] was inactive.

For the molecule `O=C(Nc1cccc(-c2ccc(-c3nc4ccc(C(F)(F)F)cc4[nH]3)cc2)c1)Nc1ccc(Cl)c(Cl)c1`, the growth inhibition in assay [1] is 51% (active); in assay [4], 100% (active). In addition, the inhibition was 93% (active) in assay [2] and -2% in assay [3]. Further, the outcome in assay [5], in assay [6], in assay [7] and in assay [8] was inactive.

As for `CCCc1cn2c3c(cc(C(=O)N[C@@H](Cc4ccccc4)[C@H](O)CNC4CCCCC4)cc13)N(C)S(=O)(=O)CC2`, the growth inhibition in assay [1] was 98% (active); in assay [4], 99% (active). The values for the inhibition in assay [2] and in assay [3] were 3% and -2%, respectively. Further, the outcome in assay [5], in assay [6], in assay [7] and in assay [8] was inactive.

In the case of `Fc1ccc(Nc2ccnc3cc(I)ccc23)c(Cl)c1`, the growth inhibition in assay [1] is 24%; in assay [4] it was 95% (active). The inhibition is 35% in assay [2] and 1% in assay [3]. The result in assay [5], in assay [6], in assay [7] and in assay [8] was inactive.

With `CN1CCCc2ccc(NC(=O)c3cc(-c4ccc(Cl)cc4)cs3)cc2C1`, the growth inhibition in assay [1] was 40%; in assay [4] it was 94% (active). In addition, the inhibition is 35% in assay [2] and -2% in assay [3]. The outcome in assay [5], in assay [6], in assay [7] and in assay [8] was inactive.

Take `O=C(NCCN1CCCCC1)c1ccc(CNC(=O)c2ccc(O)c(-c3cccc(C(F)(F)F)c3)c2)cc1`: the growth inhibition in assay [1] was 47%; in assay [4], 94% (active). Also, the results for the inhibition in assay [2] and in assay [3] were 3% and 1%, respectively. Besides, the outcome in assay [5], in assay [6], in assay [7] and in assay [8] was inactive.

For `COc1ccc2c(OC)ccc(CNCCCCCCNCc3ccc(OC)c4ccc(OC)cc34)c2c1`, the growth inhibition in assay [1] was 98% (active); in assay [4], 102% (active). Besides, the results for the inhibition in assay [2] and in assay [3] were 100% (active) and -3%, respectively. For the same molecule, the result in assay [5], in assay [6], in assay [7] and in assay [8] was inactive.

In the case of `COc1ccc2nccc(NC(=O)C3CCC(NCc4ccc5c(c4)NC(=O)CS5)CC3)c2c1` (centres undefined), the growth inhibition in assay [1] was 19%; in assay [4], 94% (active). The inhibition in assay [2] is 0%; in assay [3], -4%. In addition, the result in assay [5], in assay [6], in assay [7] and in assay [8] was inactive.

Usually inhibition stands for the drop in the measured response relative to a control, in per cent.
